Compound activity from PubChem.
Rows were chosen to be rich in hits. Some 1.5% of all compounds tested hit in one or more screens of this group.
GLD-1 TGE inh: GLD-1-TGE RNA interaction inhibition (C. elegans); 320,000 tested, 0.44% active; Q17339; inhibition, % at 5.96 µM; purified GLD-1 + fluorescein TGE RNA, fluorescence polarization;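 active means percent inhibition above a per-plate cutoff, the plate mean of test compounds plus 3 SD, cut at about 30% in these data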;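 further: 0% = DMSO wells with GLD-1 and probe and 100% = wells lacking GLD-1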
BCLXL inh: Bcl-xL (human) inhibition; Q07817; GST-Bcl-xL / FITC-Bim BH3 peptide fluorescence polarization; inhibition, % at 10.9 µM; 320,000 tested, 0.7% active; AID 2129;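 active means inhibition above the mean of all tested compounds plus 3 SD, cutoff set per campaign, cut at about 30% in these data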;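 further: 0% = DMSO wells and 100% = unlabeled Bim-BH3 peptide competitor; inhibitors lower millipolarization by displacing the labeled peptide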
EBV gp42 inh: EBV gp42 inhibition; Q1HVG2; Fluorescence polarization binding assay, mP read-out; inhibition, % (tested at 21.74 µM); 220,000 tested, 0.42% active; AID 1085; in the data active means inhibition above about 50%
E coli Lon inh: inhibitors of E. coli Lon protease | P0A9M0 | purified E. coli Lon protease, fluorescence polarization | inhibition, % at 7.94 µM | 360,000 tested, 0.42% active | AID 602123; in the data active means inhibition above about 13%, passing the limit was not always enough;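 further: 0% = enzyme with probe and DMSO and 100% = no enzyme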
Target sequence (P0A9M0 whole entry, looked up): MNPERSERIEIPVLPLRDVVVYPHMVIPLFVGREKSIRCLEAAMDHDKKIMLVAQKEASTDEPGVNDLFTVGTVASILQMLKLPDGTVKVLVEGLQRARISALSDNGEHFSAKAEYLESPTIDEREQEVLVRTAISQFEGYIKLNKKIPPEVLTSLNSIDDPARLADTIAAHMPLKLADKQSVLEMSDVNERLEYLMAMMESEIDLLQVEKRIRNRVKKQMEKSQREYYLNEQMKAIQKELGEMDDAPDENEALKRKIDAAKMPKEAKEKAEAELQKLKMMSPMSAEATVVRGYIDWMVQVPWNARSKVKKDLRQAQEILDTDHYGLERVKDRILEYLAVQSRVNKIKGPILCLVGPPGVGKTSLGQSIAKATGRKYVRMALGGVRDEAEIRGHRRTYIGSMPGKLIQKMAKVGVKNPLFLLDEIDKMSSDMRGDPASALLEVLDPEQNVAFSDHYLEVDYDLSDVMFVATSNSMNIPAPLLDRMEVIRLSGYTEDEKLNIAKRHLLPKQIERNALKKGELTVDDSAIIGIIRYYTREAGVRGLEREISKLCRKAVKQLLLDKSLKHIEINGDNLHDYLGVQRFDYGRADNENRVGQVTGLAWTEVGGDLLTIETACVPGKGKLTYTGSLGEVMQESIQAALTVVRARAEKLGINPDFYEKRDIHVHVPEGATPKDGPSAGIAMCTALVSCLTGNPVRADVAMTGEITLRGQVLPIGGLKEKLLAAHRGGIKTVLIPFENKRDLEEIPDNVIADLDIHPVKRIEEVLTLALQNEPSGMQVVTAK
MEX-5 binding: C. elegans MEX-5 TCR-2 RNA binding activity; Q9XUB2; MEX-5/FITC-TCR2 RNA binding, fluorescence polarization; active compounds read low; activity score (negative = inhibition of binding), % at 10 µM; 300,000 tested, 0.38% active; AID 1832;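 active means inhibition past about -25% in most replicates, and total fluorescence under double the plate's negative control median, limit read from the data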;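 further: 0% = DMSO and -100% = 5 µM competing unlabeled TCR2 RNA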
MCL1 BIM primary: MCL1-BIM-BH3 interaction inhibition (human) | inhibition, % at 10.9 µM | GST-MCL1 / FITC-Bim-BH3 fluorescence polarization | 320,000 tested, 0.68% active | Q07820;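 active means inhibition above the mean inhibition of all tested compounds plus 3 SD, set per campaign, cut at about 40% in these data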;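 further: 0% = DMSO wells and 100% = unlabeled Bim-BH3 peptide control; higher means more loss of mP so more displacement of Bim peptide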
* = called active by the depositor; . = not tested or not shown.

SMILES	GLD-1 TGE inh	BCLXL inh	EBV gp42 inh	E coli Lon inh	MEX-5 binding	MCL1 BIM primary
CCCCN(C)C(=O)CCC(=O)NNc1nc2ccccc2c2nc(C)nn12	0	2	5	1	-32*	5
CCCCN(C)C(=O)c1cccc(OC2CCN(CC(C)(C)C)CC2)c1	-3	3	.	1	-31*	-1
CC(N=Cc1cc([N+](=O)[O-])ccc1O)c1ccccc1 (stereo not drawn)	-2	6	-16	-1	1	17
CCOC(=O)c1c(/N=C/c2ccccc2O)sc2c1CCC2	-1	9	-12	-9	-1	10
O=C(O)c1ccc(Cl)c(NCc2cccs2)c1	-1	7	.	-6	0	9
Cc1cc[n+](C2=C([O-])c3ccccc3C(=O)/C2=N\S(=O)(=O)c2cccs2)cc1C	0	7	-4	-1	-34*	4
CCCNC(=O)C1(C)CCN(C(=O)COc2ccc(Cl)cc2Cl)C1 (stereo not drawn)	.	.	.	6	.	.
O=S(=O)(Nc1ccc(S(=O)(=O)Nc2ncccn2)cc1)c1ccccc1	-7	2	.	-7	0	3
CC(=O)Nc1ccc(NC(=O)C2CCCN2C(=O)Nc2ccc(F)cc2)cc1 (stereo not drawn)	-2	2	.	-2	1	4
C=C(CCC(=O)c1ccccc1)C(=O)c1ccccc1	14	85*	4	1	0	7
COc1cccc(/C=c2\s/c(=C\C(=O)C(C)(C)C)[nH]c2=O)c1	-4	-1	-10	7	2	-2
NC(=O)c1c(NC(=O)C2COc3ccccc3O2)sc2c1CCN(Cc1ccccc1)C2 (stereo not drawn)	-64	-44	-98	-306	-62*	-73
O=C1c2ccccc2S(=O)(=O)c2cc(N3CCc4ccccc4C3)ccc21	20	39*	.	.	-18	27
O=C(NCc1ccncc1)c1c(F)c(F)c(F)c(F)c1F	-9	-3	-14	-6	3	1
COc1cc(C=C(c2nc3ccccc3s2)c2nc3ccccc3s2)ccc1O	-7	41*	-24	-22	-2	43*
Cc1ccc(N(CC(=O)NCc2ccc(Cl)cc2)S(C)(=O)=O)cc1	-3	-3	.	-9	2	-3
O=S(=O)(Nc1ccc(O)c2ccccc12)c1ccc(Br)cc1	7	13	.	.	-27*	18
COc1cc2c(cc1OC)-c1c(OC)c(OC)cc3ccnc(c13)C2=O	2	13	5	10	-57*	17
O=C(NCCc1ccccc1O)c1cc2c(cc1[N+](=O)[O-])OCO2	.	.	.	4	.	.
Cc1ccc(NC(=O)Cc2nnc(SCC(=O)NC3CCCC3)n2C)cc1C	0	-1	.	2	0	-1
CCOC(=O)c1c(NC(=O)CSc2nc3cc(Cl)ccc3c(=O)n2Cc2ccco2)sc(C(=O)N(C)C)c1C	0	-6	-31	-12	0	-9
O=C(Nc1nnc(-c2ccccc2Cl)o1)c1cc2cc([N+](=O)[O-])ccc2s1	.	.	68*	.	.	.
CN1C(=O)N(C)c2ccc(Br)c3cccc1c23	.	.	.	-1	-3	.
CCc1cc(C(=O)N2CCCC(Nc3ccc(F)c(F)c3)C2)n(C)n1 (stereo not drawn)	0	3	.	-5	4	-2
COc1ccc(-c2nc(CSCC(=O)N3CCN(C)CC3)c(C)o2)cc1OC	6	0	-31	-3	-1	-1
SMILES	GLD-1 TGE inh	BCLXL inh	EBV gp42 inh	E coli Lon inh	MEX-5 binding	MCL1 BIM primary
CCC(C)(C)NC(=O)C(c1cccn1C)N(C(=O)Cn1nnc2ccccc21)c1ccc(OC)cc1 (stereo not drawn)	8	9	-7	0	-29*	4
C/[N+]([O-])=C\C1C(=O)CCCC1=O	-6	2	-1	0	2	0
Cc1cc(-c2ccccc2)c(C#N)c(=S)[nH]1	3	5	83*	-12	0	-1
COC(=O)C1CCN(C(=O)CN2C(=O)NC(CC(C)C)C2=O)CC1 (stereo not drawn)	3	.	.	4	.	.
COC(=O)c1ccc(=O)c2nc3/c(=C/O)c(O)cc(=O)c3[nH]c12	4	90*	98*	-2	.	97*
COc1ccc(CNCc2c(O)c(Cl)cc3c(C)c(C)c(=O)oc23)c(OC)c1	10	5	.	0	1	8
Cc1ccc(-c2nc(C=Nc3ccc(O)cc3)c(O)o2)cc1	.	.	30	0	-37*	.
COc1ccc(C2CC(=O)C(C=NCC(C)C)=C(O)C2)cc1 (stereo not drawn)	.	.	.	-15	1	.
Cc1cc(=O)n2[nH]c(C)c(-c3ccccc3)c2n1	-5	-5	-6	2	2	2
CCOc1cc(Br)c(/C=C2/C(=O)N(C)C(=S)N2CC(=O)OC)cc1OC	-5	6	-6	-3	-32*	3
COc1ccc(/C=C/c2nc3sc4c(c3c(=O)o2)CCC4)cc1	-1	1	.	-2	-30*	4
O=C(NN1C(=O)c2ccccc2NC1c1ccccn1)c1ccc([N+](=O)[O-])cc1 (stereo not drawn)	-2	-3	-5	-7	-44*	-5
CN(CC(=O)Nc1ccccc1Cl)C1CCCCC1	-2	8	.	13	-1	3
CCNc1nc2cccnc2s1	4	4	-13	-6	1	-2
CN(CC(=O)Nc1ccccc1Cl)C1CCS(=O)(=O)C1 (stereo not drawn)	3	36*	.	3	.	3
CCCCCCCCN1C(=O)[C@H](CC(=O)N2CCC(c3ccccc3)CC2)C[C@@]2(C(=O)OC)CCCCC=C12	.	.	.	-2	.	.
COc1cc(/C=C/CNC[C@H]2O[C@@H](n3ccc(N)nc3=O)[C@H](O)[C@@H]2O)ccc1O	.	.	.	4	.	.
CCc1ccc(OCCn2cccn2)cc1	8	-1	-3	-1	0	1
CN(CC(=O)NCc1ccccn1)S(=O)(=O)c1ccc(Br)cc1	2	0	0	-3	-26*	2
S=c1[nH]nc(-c2cc(-c3ccccc3)n[nH]2)n1/N=C/C(Br)=C/c1ccccc1	8	-17	5	-3	0	-11
O=C(Oc1ccc(C(=S)N2CCC(O)CC2)cc1)c1ccc(Cl)cc1	7	100*	-1	3	1	4
